Mtb betalactam: beta-lactam sensitization of Mtb H37Rv; inhibition, % at 25 µM; M. tuberculosis H37Rv growth with meropenem, percent inhibition; actives 0.27% (n = 330,000); AID 434955; call rule not given here;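 also: growth measured after seven days incubation then overnight dye step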
MazEF act: MazEF (E. coli) toxin RNase activation | P0AE70 | FAM/BHQ RNA-DNA oligo cleavage fluorescence, 5 h | activation, % at 20 µM | actives 0.32% (n = 350,000); in the data active = activation above about 50%
Target sequence (P0AE70 whole entry, looked up): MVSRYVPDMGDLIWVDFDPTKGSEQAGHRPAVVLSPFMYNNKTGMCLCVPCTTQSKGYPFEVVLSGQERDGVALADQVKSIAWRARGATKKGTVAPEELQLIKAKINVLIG
FBA Mtb inh: inhibitors of M. tuberculosis fructose-bisphosphate aldolase. P9WQA3. purified M. tuberculosis FBA, fluorescence read-out. inhibition, % at 1 µM. actives 2.3% (n = 360,000). AID 588726; in the data active = inhibition above about 27%
Target sequence (P9WQA3 whole entry, looked up): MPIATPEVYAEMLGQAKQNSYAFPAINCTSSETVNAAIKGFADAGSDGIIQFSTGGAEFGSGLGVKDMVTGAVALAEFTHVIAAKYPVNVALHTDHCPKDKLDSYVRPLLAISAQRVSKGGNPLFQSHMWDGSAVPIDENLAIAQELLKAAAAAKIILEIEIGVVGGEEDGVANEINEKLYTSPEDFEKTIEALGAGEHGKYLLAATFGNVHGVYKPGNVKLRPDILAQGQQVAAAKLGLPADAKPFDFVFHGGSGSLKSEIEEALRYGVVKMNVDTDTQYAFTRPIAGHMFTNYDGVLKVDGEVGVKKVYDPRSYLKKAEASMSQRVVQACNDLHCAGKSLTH
GDH-TPI inh: counter-screen for M. tuberculosis FBA inhibitors: GDH-TPI coupled enzymes. actives 1.2% (n = 360,000). GDH-TPI coupled enzyme counterscreen, NADH absorbance. inhibition, % at 4.8 µM
CCHF vOTU inh: blocks the CCHF virus ovarian tumor domain protease. actives 0.55% (n = 370,000). inhibition, % at 11.5 µM. CCHFV vOTU protease, Pep-AMC fluorescence
Of the large screens only hits and unclear results are named; the others gave an inactive call. A selection: hits, their analogues and other compounds. The true share with any hit is near 4%. Rule as the data show it, unless noted: active = inhibition above about 30%; inactive = the rest.

COc1cc(/C=C2/SC(=O)NC2=O)ccc1OCc1ccccc1	GDH-TPI inh 43
CCC(C)[C@H](NC(=O)OC(C)(C)C)C(=O)N[C@@H](Cc1ccccc1)C(=O)OC (some centres undefined)	none (no result: Mtb betalactam, MazEF act, FBA Mtb inh, GDH-TPI inh)
CCN1CCN(c2oc(-c3ccco3)nc2C#N)CC1	none
O=C(CCc1nc(-c2ccccc2F)no1)NCCc1ccc(F)cc1	none (no result: Mtb betalactam, MazEF act, FBA Mtb inh, GDH-TPI inh)
O=C(NCC(=O)N(c1ccc(F)cc1)C(C(=O)NC1CCCCC1)c1ccncc1)c1ccco1 (centres undefined)	none
O=c1oc2cc(Oc3ccc(C(F)(F)F)cc3[N+](=O)[O-])ccc2c2c1CCC2	none
CCCC[C@H]1C2CC(OC(=O)NCCCc3ccccc3)C(C2)[C@H]2CCCCN21 (some centres undefined)	none (no result: Mtb betalactam, MazEF act, FBA Mtb inh, GDH-TPI inh)
Nc1nc(NCc2ccc(Cl)cc2)nc(NCCO)c1[N+](=O)[O-]	GDH-TPI inh 38
CN(CCCOC(=O)c1cc2ccccc2o1)C1CN(Cc2cn(Cc3ccccc3C(F)(F)F)nn2)S(=O)(=O)C1 (centres undefined)	none (no result: Mtb betalactam, MazEF act, FBA Mtb inh, GDH-TPI inh)
Cc1nc(N2CCOCC2)c2c(C)c(C(=O)Nc3ccc(F)cc3Cl)sc2n1	none
Cc1ccc(-c2nc(C(=O)NCCCN3CCOCC3)cc3c2[nH]c2ccccc23)cc1	none
O/N=C/c1c[nH]c2ccccc12	none
O=C(NCCC1=CCCCC1)c1ccc(=O)oc1	GDH-TPI inh 52.4
CC(=O)c1ccc(N/N=C(/C(N)=O)C2=NC(C)(C)Cc3ccccc32)cc1	GDH-TPI inh 35
O=C(N/N=C/c1cccnc1)/C(=C\c1cccs1)NC(=O)c1ccccc1	GDH-TPI inh 47
O=C(N/N=C/c1ccc(N2CCOCC2)s1)c1ccc(NS(=O)(=O)c2cccs2)cc1	GDH-TPI inh 45
COc1ccc(/C=C/C(=O)NC(=S)NNC(=O)c2cc(OC)c(OC)c(OC)c2)cc1OC	GDH-TPI inh 50.6
CCCCNc1c(-c2cccc(SC3CCCCC3)c2)nc2ccc(Cl)cn12	none
Nc1cc(C(=O)O)c(Oc2ccc(Cl)cc2Cl)cc1C(=O)O	FBA Mtb inh active
CC1CC(C)CN(C(=O)COC(=O)c2nccnc2N)C1 (centres undefined)	FBA Mtb inh 180.4
COc1cccc(/C(O)=C2/C(=O)C(=O)N(Cc3cccnc3)C2c2ccco2)c1 (centres undefined)	none
CC(=O)c1sc(=S)n(-c2ccc(Cl)cc2)c1C	none
COc1cc(/C=N/Nc2nc3ccccc3s2)cc([N+](=O)[O-])c1O	GDH-TPI inh 70
COc1cccc(-c2cc(C(=O)Nc3cc(C)n(Cc4ccc(Cl)cc4)n3)no2)c1	MazEF act 51
CCN1C(=O)[C@H]2[C@@H](c3ccc(-c4cc(C(C)=O)cs4)cc3)N3CCC[C@@]3(C(=O)OC)[C@H]2C1=O	GDH-TPI inh 39.7
COCCOC(=O)c1c(N)n(Cc2ccco2)c2nc3ccccc3nc12	FBA Mtb inh 150
COc1ccc(Cn2c(N)c(C(=O)NCc3ccco3)c3nc4ccccc4nc32)cc1OC	none
CCC(=O)c1ccc(OCc2ccccc2)c(OC)c1	none
COc1ccc(NC(=O)C2=CC(c3ccco3)=NS(=O)(=O)N2C)cc1OC	none
Cn1c2ccccc2c(=O)c2ccc(C#CC3(O)CCCCC3)cc21	FBA Mtb inh 171
COc1cc(/C=C/C2=NNC(=O)CC2)cc(OC)c1OC	GDH-TPI inh 45
O=c1nc(N/N=C/C=C/c2ccccc2)cn[nH]1	GDH-TPI inh 78
O=C(Nc1cc2nn(-c3ccccc3)nc2cc1Cl)c1ccco1	GDH-TPI inh 38
COCCCNC(=O)C1CCN(S(=O)(=O)c2c(C)noc2/C=C\c2ccc(OC)cc2)CC1	Mtb betalactam inconclusive, GDH-TPI inh 39
COc1ccc(S(=O)(=O)N2CCOc3ccccc32)cc1	FBA Mtb inh 154
CCC12OC(=N)C(C#N)(C1C)C(C#N)(C#N)C(c1ccccc1)O2 (centres undefined)	FBA Mtb inh 143.7
COC(=O)[C@]12C[C@H](CC(=O)NCc3ccc(OC)c(OC)c3)C(=O)N(Cc3ccc(Cl)cc3Cl)C1=C[C@H](COCc1ccccc1)O[C@@H]2C	none (no result: Mtb betalactam, MazEF act, FBA Mtb inh, GDH-TPI inh)
Cc1cc(/C=C(/C#N)c2cccc(F)c2)c(C)n1-c1cccnc1	GDH-TPI inh 38
CCN(C(=O)COC(=O)/C(C#N)=C/c1cc(C)n(CCOC)c1C)c1c(N)n(Cc2ccccc2)c(=O)[nH]c1=O	GDH-TPI inh 36.8 (no result: Mtb betalactam)
COc1ccc(/C=N/NC(=O)c2cccs2)c2ccccc12	GDH-TPI inh 32
O=C(NN=C/C=C/c1ccco1)c1cc(-c2ccc(Cl)cc2)n[nH]1	none (no result: Mtb betalactam, MazEF act, FBA Mtb inh, GDH-TPI inh)
O=C(N/N=C/c1cccc2ccccc12)c1cc2ccccc2o1	none (no result: Mtb betalactam)
C=CCN1[C@@H](C)COc2cccc(N3CCSCC3)c2S1(=O)=O	none (no result: Mtb betalactam, MazEF act, FBA Mtb inh, GDH-TPI inh)
COc1ccc(/C=C2\CCCC(C(=O)C(F)(F)F)=C2O)cc1	MazEF act 475
CSc1ccc(/C=N/NC(=O)c2cc(O)cc(O)c2)cc1	GDH-TPI inh 49
O=C(NC1CCC1)c1ccc(C#Cc2cccc(F)c2)nc1	none (no result: Mtb betalactam, MazEF act, FBA Mtb inh, GDH-TPI inh)
O=C(NC1=NCCS1)c1ccc(-c2ccc(Cl)cc2)o1	FBA Mtb inh 136, GDH-TPI inh 55
O=C1Nc2ccccc2SC1=Cc1ccccc1	none (no result: Mtb betalactam)
CC(C)=CC(=O)NCC1CCN(C(=O)C(=O)c2cc3ccccc3o2)CC1	none (no result: Mtb betalactam, MazEF act, FBA Mtb inh, GDH-TPI inh)
Cc1ccsc1C(=O)NCc1ccc(F)cc1	none
O=C1CC(c2ccccc2)CC(O)=C1C=Nc1ccc(Cl)cc1 (centres undefined)	none
O=C(N[C@H](C(=O)N1CCC[C@H]1C(=O)NC1CCCC1)C1CCCCC1)c1ccc(Cl)c(Cl)c1	none (no result: Mtb betalactam, MazEF act, FBA Mtb inh, GDH-TPI inh)
Cc1ccc(OCC(=O)N/N=C/c2cc([N+](=O)[O-])ccc2N2CCCCC2)cc1	none
C[n+]1ccccc1/C=C/c1c(F)cccc1F	GDH-TPI inh 45
CSc1nc2n(n1)C(c1cccs1)C1=C(CCCC1=O)N2 (centres undefined)	none
O=C(O)c1ccccc1N1C(=O)c2cccc3cccc(c23)C1=O	none
COCc1cc(C)n(CC(=O)Nc2ccc3c(c2)OCO3)c(=O)c1C#N	GDH-TPI inh 31.9
COC(=O)c1c(NC(=O)c2ccc(C(=O)c3ccccc3)cc2)sc2c1CC(C)(C)NC2(C)C	none (no result: Mtb betalactam)
COc1ccc(Nc2ncc3c(n2)CC(c2ccccc2)CC3=O)cc1 (centres undefined)	GDH-TPI inh 31
Cc1ccc(C(=O)N/N=C\c2ccc(-c3ccc([N+](=O)[O-])cc3)o2)cn1	none
CC(C)[C@H](N)C(=O)N[C@H](C(=O)N1CCC2CCN(S(=O)(=O)c3ccccc3)CC21)C(C)C (some centres undefined)	none (no result: Mtb betalactam, MazEF act, FBA Mtb inh, GDH-TPI inh)
CCc1nc(-c2ccc(C)nc2OC)no1	none
Cc1nnc(NC(=O)c2cc(-c3ccco3)nc3ccccc23)s1	none (no result: MazEF act)
COc1cccc(N2CC(C(=O)Nc3nnc(SCC(=O)NCc4ccco4)s3)CC2=O)c1 (centres undefined)	none
CC(C)CCn1c(N)c(C(=O)NCc2cccs2)c2nc3ccccc3nc21	none (no result: CCHF vOTU inh)
COc1cccc(CNC(=O)[C@H]2CCCN2C(=O)[C@H]2CCCN2C(=O)c2cccc(OC)c2)c1	none (no result: Mtb betalactam, MazEF act, FBA Mtb inh, GDH-TPI inh)
CC(=O)c1ccc(N2CCN(c3ccc(S(=O)(=O)NCCN(C)C)cc3[N+](=O)[O-])CC2)cc1	none
CCCC[C@H](CCCc1ccc(F)cc1)CCC(=O)N(c1ccccc1)c1ccccc1	none (no result: Mtb betalactam, MazEF act, FBA Mtb inh, GDH-TPI inh)

Screening data: PubChem BioAssay, several laboratories
